Molecules are shown by their SMILES. In all, about 1,300 compounds went through this assay and about 240 (18%) were called active. Not shown: some 8% with an inconclusive outcome. How the calls were made is not given here. A selection follows. Entries with a potency or affinity are not part of this list.

Experimental findings from PubChem BioAssay AID1159577 (Broad Institute, 2015) are described below.

The experiment is described as follows: toxicity to human hepatoma HepG2 cells – cell-based, cherry-picked samples, cytotoxicity control, dose response (AID 1159577).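 Further: 0% = neutral control wells and -100% = positive control wells.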 Conditions: HepG2 cytotoxicity counterscreen, plate reader; series mostly up to 19.5 µM; activity change, negative = cytotoxicity: at the top concentration. (The purpose of a counterscreen is to sort out artefacts and off-target activity.)
In the case of `O=C(Nc1ccc(F)cc1)N1CCCCN2[C@H](C1)[C@H](c1ccc(C#Cc3ccccc3)cc1)[C@@H]2CO`, the “activity change, negative = cytotoxicity” value was -8.08% (inactive).

As to `O=C(Nc1ccc(F)cc1)N1CCCCN2[C@H](CO)[C@H](c3ccc(C#Cc4ccccc4)cc3)[C@@H]2C1`, the “activity change, negative = cytotoxicity” value was 5.78% (inactive).

For the compound `CCC(=O)N1CC2(C1)[C@H](c1ccccc1)[C@H](CO)N2Cc1ccccc1OC`, the “activity change, negative = cytotoxicity” value is -15.2% (inactive).

For the compound `CC(C)(C)[S@](=O)N1Cc2cc(C(=O)NCc3ccccc3F)nc(-c3cccc(-c4ccncc4)c3)c2[C@@H]1CCO`, the “activity change, negative = cytotoxicity” value is 3.09% [at 21 µM] (inactive).

Take `COc1ccc(-c2ccc([C@@H]3[C@@H](CO)N4CCCCN(C(=O)c5ccc6c(c5)OCO6)C[C@@H]34)cc2)cc1`: the “activity change, negative = cytotoxicity” value is -15.9% (inactive).

`COc1ccc(CNC(=O)c2cc3c(c(-c4cccc(-c5cccc(C#N)c5)c4)n2)[C@H](CCO)N([S@@](=O)C(C)(C)C)C3)cc1`: the “activity change, negative = cytotoxicity” value is 8.03% [at 21 µM] (inactive).

Consider `C[C@H]1CN([C@@H](C)CO)C(=O)c2c(c3ccccc3n2C)-c2ccccc2CO[C@H]1CN(C)S(=O)(=O)c1ccc([N+](=O)[O-])cc1`, for which the “activity change, negative = cytotoxicity” value was 24.4% (inactive).

`N#C[C@@H]1[C@H](c2ccccc2-c2ccc(F)cc2)[C@H](CO)N1C(=O)NC1CCCC1`: the “activity change, negative = cytotoxicity” value is -6.01% [at 21 µM] (inactive).

Regarding `Cc1ccccc1S(=O)(=O)N(C)C[C@H]1OCc2ccccc2-c2ccccc2C(=O)N([C@@H](C)CO)C[C@H]1C`, the “activity change, negative = cytotoxicity” value is 14.9% (inactive).

With `CO[C@H]1CN(C)C(=O)c2cc(NC(=O)c3nc4ccccc4s3)ccc2OC[C@H](C)NC[C@@H]1C`, the “activity change, negative = cytotoxicity” value was 3.64% (inactive).

With `CO[C@@H]1CN(C)C(=O)c2cc(NC(=O)c3nc4ccccc4s3)ccc2OC[C@H](C)NC[C@H]1C`, the “activity change, negative = cytotoxicity” value is -7.06% [at 18 µM] (inactive).

On to `CO[C@@H]1CN(C)C(=O)c2ccc(NC(=O)C3CC3)cc2OC[C@@H](C)N(Cc2cc(F)ccc2F)C[C@H]1C`, for which the “activity change, negative = cytotoxicity” value was 28.2% (inactive).

On to `COc1ccc(C#Cc2ccc3c(c2)[C@@H]2[C@@H](CCN2C(=O)C2CCCC2)[C@@H](CO)N3)cc1`, for which the “activity change, negative = cytotoxicity” value was -3.3% (inactive).

As for `CCC(=O)N1CC2(C1)CN(Cc1ccccc1Cl)[C@@H](CO)c1[nH]c3cc(OC)ccc3c12`, the “activity change, negative = cytotoxicity” value is -18% (inactive).

As for `COc1ccccc1NC(=O)N1CC[C@H]2[C@@H]1c1cc(C#Cc3ccc(F)cc3)ccc1N(C)[C@H]2CO`, the “activity change, negative = cytotoxicity” value was 0.332% (inactive).

Consider `C[C@H]1CN([C@@H](C)CO)C(=O)c2c(c3ccccc3n2C)-c2ccccc2CO[C@@H]1CN(C)S(=O)(=O)c1ccccc1F`, for which the “activity change, negative = cytotoxicity” value was 26.4% (inactive).

For the compound `COc1cccc(NC(=O)Nc2ccc3c(c2)C(=O)N(C)C[C@@H](OC)[C@H](C)CN[C@@H](C)CO3)c1`, the “activity change, negative = cytotoxicity” value was 14.9% (inactive).

`CO[C@@H]1CN(C)C(=O)c2cc(NC(=O)c3ccc(Oc4ccccc4)cc3)ccc2OC[C@H](C)NC[C@@H]1C`: the “activity change, negative = cytotoxicity” value was -20.5% (inactive).

For the compound `CO[C@@H]1CN(C)C(=O)c2ccc(NC(=O)c3ccc(F)cc3)cc2OC[C@@H](C)N(C(=O)c2ccc(F)cc2)C[C@@H]1C`, the “activity change, negative = cytotoxicity” value was -17.4% (inactive).

For the compound `O=C(c1ccccn1)N1CC(=O)N2[C@H](C1)[C@@H](c1ccc(C#CCc3ccccc3)cc1)[C@@H]2CO`, the “activity change, negative = cytotoxicity” value was 6.5% (inactive).

As for `CCCN(C)C[C@@H]1Oc2cc(C#CC3CCCC3)ccc2S(=O)(=O)N([C@@H](C)CO)C[C@@H]1C`, the “activity change, negative = cytotoxicity” value is 10.3% (inactive).

`COc1ccc2c3c(n(C)c2c1)[C@@H](CO)N(Cc1ccccc1)CC31CCN(S(=O)(=O)c2ccc(C)cc2)CC1`: the “activity change, negative = cytotoxicity” value is -3.8% (inactive).

`COc1ccc2c3c(n(C)c2c1)[C@H](CO)N(C(=O)Nc1ccc(F)cc1)CC31CN(Cc2cccnc2)C1`: the “activity change, negative = cytotoxicity” value was -14% (inactive).

As for `COc1ccc2c3c(n(C)c2c1)[C@@H](CO)N(C(=O)Nc1ccc(F)cc1)CC31CN(C(=O)c2ccccc2F)C1`, the “activity change, negative = cytotoxicity” value was -10.6% (inactive).

For the compound `COc1ccc2c3c(n(C)c2c1)[C@@H](CO)N(C(=O)Nc1ccccc1F)CC31CCN(C)CC1`, the “activity change, negative = cytotoxicity” value was -3.88% (inactive).

Take `COc1ccc2c3c(n(C)c2c1)[C@@H](CO)N(C(=O)Nc1ccc(F)cc1)CC31CCN(Cc2cccnc2)CC1`: the “activity change, negative = cytotoxicity” value was -13.2% (inactive).

For the compound `COc1ccc2c3c(n(C)c2c1)[C@@H](CO)N(S(C)(=O)=O)CC31CCN(C(=O)CN(C)C)CC1`, the “activity change, negative = cytotoxicity” value is 3.76% (inactive).

With `COc1ccc2c3c(n(C)c2c1)[C@H](CO)N(C(=O)Nc1ccc(F)cc1)CC31CN(C(=O)NC2CCCC2)C1`, the “activity change, negative = cytotoxicity” value is 9.57% (inactive).

In the case of `COc1ccc2c3c(n(C)c2c1)[C@H](CO)N(C(=O)Nc1ccc(F)cc1)CC31CCN(C)CC1`, the “activity change, negative = cytotoxicity” value was -3.13% [at 21 µM] (inactive).

Regarding `COc1ccc(-c2ccccc2[C@H]2[C@@H](C#N)N(C(=O)NC3CCCCC3)[C@H]2CO)cc1`, the “activity change, negative = cytotoxicity” value was -11% (inactive).

In the case of `C[C@H](CO)N1C[C@H](C)[C@H](CN(C)S(=O)(=O)c2ccc([N+](=O)[O-])cc2)OCc2ccccc2-c2c(n(C)c3ccccc23)C1=O`, the “activity change, negative = cytotoxicity” value is 25.4% (inactive).

Consider `CCNC(=O)c1cc2c(c(-c3cccc(-c4ccccc4F)c3)n1)[C@@H](CCO)N(C(=O)CC1CC1)C2`, for which the “activity change, negative = cytotoxicity” value was -8.91% (inactive).

As for `C[C@H]1CN([C@@H](C)CO)C(=O)c2c(c3ccccc3n2C)-c2ccccc2CO[C@H]1CN(C)S(=O)(=O)c1ccc(Cl)cc1`, the “activity change, negative = cytotoxicity” value is 10% (inactive).

With `C[C@@H](C(=O)N(C)C[C@@H]1OCc2ccccc2-c2c(n(C)c3ccccc23)C(=O)N([C@@H](C)CO)C[C@@H]1C)c1ccccc1`, the “activity change, negative = cytotoxicity” value is 19.2% [at 21 µM] (inactive).

As for `COc1cccc(S(=O)(=O)N(C)C[C@@H]2Oc3ncc(C#Cc4ccc(C(F)(F)F)cc4)cc3C(=O)N([C@H](C)CO)C[C@@H]2C)c1`, the “activity change, negative = cytotoxicity” value was -19.5% (inactive).

In the case of `C[C@H](CO)N1C[C@H](C)[C@@H](CN(C)S(=O)(=O)c2ccccc2)Oc2ccc(NC(=O)Cc3cn(C)c4ccccc34)cc2C1=O`, the “activity change, negative = cytotoxicity” value is -11.3% (inactive).

Turning to `C[C@@H]1CN([C@H](C)CO)C(=O)c2cccc(NS(=O)(=O)c3ccccc3)c2O[C@H]1CN(C)Cc1ccc(Oc2ccccc2)cc1`, the “activity change, negative = cytotoxicity” value is -10.7% (inactive).

As for `COc1cccc(NC(=O)N(C)C[C@H]2Oc3ncc(/C=C/c4ccccc4)cc3C(=O)N([C@@H](C)CO)C[C@@H]2C)c1`, the “activity change, negative = cytotoxicity” value was 10.3% (inactive).

For `COc1cccc(S(=O)(=O)N2CCC3(CC2)CN[C@@H](CO)c2[nH]c4cc(OC)ccc4c23)c1`, the “activity change, negative = cytotoxicity” value was -8.67% (inactive).

With `COc1ccc(CN2C[C@H](C)[C@H](OC)CN(C)C(=O)c3cc(NC(=O)c4nc5ccccc5s4)ccc3OC[C@@H]2C)cc1`, the “activity change, negative = cytotoxicity” value is 0.748% (inactive).

Regarding `C[C@@H]1CN([C@H](C)CO)C(=O)c2cccc(NC(=O)c3nc4ccccc4s3)c2O[C@H]1CN(C)C(=O)NC1CCCCC1`, the “activity change, negative = cytotoxicity” value is -13.7% (inactive).

As to `C[C@@H]1CN([C@H](C)CO)C(=O)c2c(c3ccccc3n2C)-c2ccccc2CO[C@H]1CN(C)S(=O)(=O)c1ccsc1`, the “activity change, negative = cytotoxicity” value was 14.1% (inactive).

Regarding `CCCNC(=O)N1CC2(CCN(C(=O)CN(C)C)CC2)c2c(n(C)c3cc(OC)ccc23)[C@H]1CO`, the “activity change, negative = cytotoxicity” value was 39.7% (inactive).

Regarding `CCC(=O)N1CC2(CCN(Cc3ccc(Cl)cc3)CC2)c2c(n(C)c3cc(OC)ccc23)[C@@H]1CO`, the “activity change, negative = cytotoxicity” value is -3.49% (inactive).
